JMJD2A Tudor inh: inhibitors of human JMJD2A Tudor domain; O75164; AlphaScreen JMJD2A-Tudor / H3K4me3 peptide binding; Potency, µM (titrated, usually from 114 µM), actives largely listed as inhibitors; actives 4.4% (n = 390,000); also: nearly all actives have a fitted effect of over 50% in size
BAZ2B block: inhibitors of human BAZ2B bromodomain; AlphaScreen BAZ2B-H3K14Ac peptide displacement; Potency, µM (doses to about 114 µM), hits mostly inhibitors; actives 4.4% (n = 360,000); AID 504333; also: nearly all actives have a fitted effect of over 60% in size
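AlphaScreen luminescence quantifies BAZ2B engagement of H3K14Ac peptide; the protein and biotinylated peptide are both at 50 nM final, buffer PBS pH 7.4 with 0.01% Tween-20, all steps at room temperature.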
Sfp inh: inhibitors of Bacillus subtilis Sfp phosphopantetheinyl transferase. Q9F4F7. Biochemical Sfp PPTase activity, qHTS. Potency, µM, actives largely listed as inhibitors. actives 3.5% (n = 310,000). AID 1490;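 also: the enzyme is Sfp with the accession as filed and its product quenches rhodamine fluorescence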
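Step 1, compound plus 15 nM Sfp-PPTase, 15 min, room temperature. Step 2, add rhodamine-CoA (5 uM) and BHQ-2-YbbR (12.5 uM). Step 3, read 525/598 nm fluorescence at 0 and 30 min.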
G9a inh: G9a (human) methyltransferase inhibition; actives 8.8% (n = 350,000); Potency, µM (doses to about 102 µM), most hits filed as inhibitors; G9a H3K9 monomethylation, AlphaScreen, 2 h; Q96KQ7; AID 504332; also: nearly all actives have a fitted effect of over 75% in size
Target sequence (Q96KQ7 913-1193 limits assumed): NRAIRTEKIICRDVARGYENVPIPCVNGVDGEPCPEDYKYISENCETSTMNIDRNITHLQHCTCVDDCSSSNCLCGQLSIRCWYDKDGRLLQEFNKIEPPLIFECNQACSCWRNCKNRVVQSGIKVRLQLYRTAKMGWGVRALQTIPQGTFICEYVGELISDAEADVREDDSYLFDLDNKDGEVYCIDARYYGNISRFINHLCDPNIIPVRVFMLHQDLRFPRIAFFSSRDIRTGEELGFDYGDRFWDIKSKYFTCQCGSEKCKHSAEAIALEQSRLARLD
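G9a (20 nM) preincubated 15 min RT with compounds, then 500 nM biotinylated H3K9 peptide and 20 uM SAM added; 2 h RT reaction. Monomethyl-H3K9 product detected by AlphaScreen with anti-H3K9me1 antibody, streptavidin donor and anti-rabbit IgG acceptor beads.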
HP1b chromo inh: inhibitors of HP1-beta chromodomain binding to methylated histone tails. P83916. AlphaScreen HP1-beta / biotin-H3K9me3 peptide binding. Potency, µM (series often up to 114 µM), hits mostly inhibitors. actives 0.56% (n = 390,000). AID 540317; also: nearly all actives have a fitted effect of over 70% in size
Target sequence (P83916 whole entry, looked up): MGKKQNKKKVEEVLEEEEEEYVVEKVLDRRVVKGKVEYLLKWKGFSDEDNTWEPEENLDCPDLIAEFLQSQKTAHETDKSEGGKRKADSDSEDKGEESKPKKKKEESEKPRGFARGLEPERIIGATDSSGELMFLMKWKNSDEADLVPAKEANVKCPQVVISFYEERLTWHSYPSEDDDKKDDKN
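HP1-beta protein (50 nM final) preincubated 30 min at room temperature with biotinylated H3(1-18)K9me3 peptide (50 nM) in PBS pH 7.4, 0.01% Tween-20, then compound added for 30 min. AlphaScreen streptavidin donor/nickel chelate acceptor beads (10 ug/mL final), 30 min dark, luminescence read.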
Numbers stand for hits; - = inactive; ? = inconclusive; . = not tested or not shown; [ ] = dose if it differs, or a comment. An excerpt weighted towards active compounds, which were near 12% of everything screened. Calls follow the shape of the dose curve; as a rule, active = well fitted curve in the direction sought with a large enough effect; inconclusive = small, poorly fitted or top-dose-only effect, or another doubt; inactive = no such curve, though single readings can be large; an effect the other way counts as inactive or inconclusive.

SMILES	JMJD2A Tudor inh	BAZ2B block	Sfp inh	G9a inh	HP1b chromo inh
O=S(=O)(O)c1cccc(N=Nc2c(O)ccc3ccccc23)c1	?	11µM	?	.	?
COc1ccc(CNC(=O)c2sc3nc4n(c(=O)c3c2C)CCCC4)cc1	89µM	45µM	.	14µM	-
Cc1ccc(C(NC(=O)Nc2ccccn2)C(Cl)(Cl)Cl)cc1F (centres undefined)	-	-	-	-	-
Cc1ccccc1NS(=O)(=O)c1ccc2[nH]cc(C(=O)N(C)Cc3ccco3)c(=O)c2c1	?	56µM	-	.	-
COc1cc(OC)c(Nc2nc3ccc(C(=O)c4ccccc4)cc3n3c(C)nnc23)cc1Cl	-	-	.	-	-
Cc1cc(C)n(CCCNC(=O)c2ccc(C)o2)n1	-	-	.	-[12.7 µM]	-
CCCC(C)NCC(=O)Nc1ccccc1-c1ccccc1 (centres undefined)	1.1µM	?	-	?	?
O=c1ccc2ccc(OS(=O)(=O)O)cc2o1	.	.	-	.	.
COc1ccc(-n2c(CN3CCC(C(N)=O)CC3)nc3ccc([N+](=O)[O-])cc3c2=O)c(OC)c1	-	?	-	56.2µM	-
CCCOc1ccc(/C=C2\SC(=S)N(CC3CCCO3)C2=O)cc1 (centres undefined)	?	?	-	3.5µM	?
CCOC(=O)c1ccc(NC(=O)c2c(NCc3sccc3C)sc3c2CCC(C)C3)cc1 (centres undefined)	-	-	.	?	-
CCc1ccc(CNC(=O)CCCN2C(=O)c3cccnc3Oc3ccc(Cl)cc32)cc1	-	-	.	-	-
COc1cccc(NC(=S)NN=C2CCCCCC2)c1	?	56µM	-	10µM	-
O=C(NCCCN1CCN(c2ccc(F)cc2)CC1)Nc1ccccc1Cl	-	?	.	?	-
C=CCc1ccccc1OCC(O)CNC (centres undefined)	-	-	-	50µM	-
Cc1ccc2c(=O)cc(C(=O)Nc3ccc(S(=O)(=O)N4CCCCC4)cc3)oc2c1	-	-	.	-	-
CC(=O)c1ccc(NC(=O)C2CCC(CNS(=O)(=O)c3cccc4nsnc34)CC2)cc1 (centres undefined)	-	-	.	-	-
CC(C)C[C@@H](CNCC(=O)[C@H](C)NC(=O)c1[nH]cnc1C(=O)N[C@H](CN)CC(C)C)NC(=O)c1nc[nH]c1C(=O)N[C@@H](C)C(=O)O	56µM	.	.	.	-
Cc1ccc(S(=O)(=O)N2CCN(C(=O)COC(=O)CCOc3ccccc3C)CC2)c(C)c1	-	-	.	11µM	-
CCc1ccccc1N1CC23C=CC(O2)C(C(=O)O)C3C1=O (centres undefined)	22µM	-	-	-	-
CCOC(=O)[C@H]1[C@H]2COc3ccc(Cl)cc3[C@@H]2N2C(=O)CNC(=O)[C@@]12C	-	-	.	-[0.501 µM]	-
CC1=NN(c2ccccc2)C(=O)/C1=C\c1ccc(Oc2ccc([N+](=O)[O-])cc2[N+](=O)[O-])cc1	40µM	40µM	-	45µM	?
CCC1CCCCN1C(=O)CSc1n[nH]c(N)n1 (centres undefined)	-	.	.	.	-
O=c1c2ccccc2ncn1-c1cccc(Cl)c1	-	-	-	-	-
Cc1ccc(NC(=O)Nc2cccs2)cc1	-	?	18µM	?	-
SMILES	JMJD2A Tudor inh	BAZ2B block	Sfp inh	G9a inh	HP1b chromo inh
CCn1cc(CN2CCc3c([nH]c4ccccc34)C2c2cccc(O)c2)c(C)n1 (centres undefined)	-	?	-	?	-
Cc1ccc(S(=O)(=O)CCC(=O)Nc2ccc(OC(F)(F)F)cc2)cc1	-	-	.	-	-
Cc1ccc(C)c(OCC(O)CN2CCC(C)CC2)c1C (centres undefined)	-[11.4 µM]	50µM	-	?	-
CCOc1ccccc1NC(=O)c1c(NC(=O)c2ccncc2)sc2c1CCC(C(C)(C)C)C2 (centres undefined)	-	-	.	-	-
CCOc1ccc2nc(SCC(=O)Nc3cccc(S(=O)(=O)NC4=NCCCCC4)c3)[nH]c2c1	-	-	-	44.7µM	-
Cc1ccc(C(=O)N2Cc3ccccc3CC2C(=O)O)cc1 (centres undefined)	?	-	-	35µM	-
CN1C(=O)/C(=C2\SC(=S)N(NC(=O)c3cccnc3)C2=O)c2ccccc21	-	?	-	.	-
S=C(NCc1ccccn1)Nc1cccc(Cl)c1	?	-	-	-[0.501 µM]	-
COc1ccc(S(=O)(=O)N2CCN(Cc3c[nH]c4ccccc34)CC2)cc1	-	-	-	-	-
CC(C)n1c(SCCCc2ccccc2)nc2c1c(=O)[nH]c(=O)n2C	-	-	?	35µM	-
CCCN(CC(=O)Nc1ccccc1OC)C(=O)c1ccc2[nH]c3c(c2c1)CC(C)CC3 (centres undefined)	?	?	.	-[12.7 µM]	?
